# Screening data: PubChem BioAssay, NMMLSC
# This is a sample that favours compounds with a hit; in the whole collection about 0.4% have one here.
# Rac1 act GTP bind: alters GTP binding to activated mutant human Rac1. percent activity (GTP binding), % at 10 µM. AID 764. P63000. GST-Rac1 activated beads, fluorescent GTP binding, flow cytometry; actives lie on both sides; 100% means binding = to untreated wells. 190,000 compounds, 0.11% hits;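 active = GTP binding at least 20 percentage points away from the 100% baseline, in either direction, so actives lie on both sides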
# Rab2 wt GTP: changes GTP binding to wildtype dog Rab2A, up or down. GST-Rab2 wt beads, Bodipy-GTP binding, flow cytometry. 190,000 compounds, 0.19% hits. GTP binding activity, % at 10 µM. P61105;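 active = GTP binding activity at least 20 points away from 100%, either lowered or raised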
# Cdc42 wt GTP: human Cdc42 wildtype GTP binding change, either direction. P60953. GST-Cdc42 beads, Bodipy-GTP binding, flow cytometry; actives lie on both sides. percent activity (GTP binding), % at 10 µM. 190,000 compounds, 0.2% hits. AID 761;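 active = percent activity GTP binding at least 20 points away from the 100% baseline, either down as inhibitor or up as activator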;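 note: median bead fluorescence of bound Bodipy-FL-GTP at 100 nM; below 100% means less GTP binding so inhibitor and above means activator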
# Target sequence (P60953 whole entry, looked up): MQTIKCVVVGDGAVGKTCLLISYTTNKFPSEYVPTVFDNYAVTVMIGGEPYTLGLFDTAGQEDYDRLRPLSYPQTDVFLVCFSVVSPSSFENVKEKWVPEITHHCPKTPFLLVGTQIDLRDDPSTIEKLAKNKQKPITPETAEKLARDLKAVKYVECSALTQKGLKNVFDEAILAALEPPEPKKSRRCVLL
# HRas wt GTP: changes GTP binding to wildtype human HRas | P01112 | GST-Ras wt beads, Bodipy-FL-GTP binding, flow cytometry; actives lie on both sides | GTP binding activity, % at 10 µM | 190,000 compounds, 0.14% hits | AID 759;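 active = GTP binding activity at least 20% away from the 100% baseline, either lowered as inhibitor or raised as activator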
# Target sequence (P01112 whole entry, looked up): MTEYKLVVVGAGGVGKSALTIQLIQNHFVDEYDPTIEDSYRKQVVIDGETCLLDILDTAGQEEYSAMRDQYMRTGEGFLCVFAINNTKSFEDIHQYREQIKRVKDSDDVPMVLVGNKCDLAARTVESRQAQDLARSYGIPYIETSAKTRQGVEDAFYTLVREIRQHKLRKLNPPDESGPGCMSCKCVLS
# Rab7 wt modul: alters GTP binding to wildtype dog Rab7; GTP binding activity (percent of control), % at 10 µM; AID 758; 190,000 compounds, 0.055% hits; GST-Rab7 beads, fluorescent GTP binding, flow cytometry; actives lie on both sides; untreated = 100%, excess cold GTP = 0%;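 active = fluorescent GTP binding to Rab7 beads changed by at least 20 points from the 100% baseline, either direction, mostly lower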;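 note: median green fluorescence of bound Bodipy-FL-GTP per Rab7 bead population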
# Rac1 wt GTP bind: alters GTP binding to wildtype human Rac1 | P63000 | GST-Rac1 beads, fluorescent GTP binding, flow cytometry; actives lie on both sides; 0 = cold GTP competed, 100 = untreated | GTP binding activity (% of control), % at 10 µM | 190,000 compounds, 0.27% hits;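 active = GTP binding activity at least 20 points away from the 100% control level, either lower or higher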
# Numbers stand for hits; i = inactive; nt = no result given; [ ] = another dose, or the depositor's remark.
SMILES,Rac1 act GTP bind,Rab2 wt GTP,Cdc42 wt GTP,HRas wt GTP,Rab7 wt modul,Rac1 wt GTP bind
COc1ccc(Cn2c(N)c(C#N)c3nc4ccccc4nc32)cc1,i,i,i,i,i,i
CC(C)(C)OC(=O)N[C@@H](Cc1ccccc1)c1nnc(S(=O)(=O)Cc2cccc(F)c2)o1,i,i,i,i,79,i
COc1ccc(CC(=O)c2ccccc2C(=O)O)cc1,131[activator],130[activator],140[activator],126[activator],125[activator],143[activator]
Cc1ccc(NC(=S)N=Nc2c(O)[nH]c3ccccc23)cc1,i,i,i,i,i,i
CS(=O)(=O)Nc1ccc(Br)cc1C(=O)c1ccccc1,i,i,69,i,i,i
O=C(CNC(=S)N(CCCN1CCOCC1)Cc1cccs1)N1CCCCCC1,i,i,i,i,i,i
CC(C)C(NC(=O)C1CCCCC1)C(=O)NCCc1ccccc1 (stereo not drawn),i,i,i,i,i,i
COc1cc(/C=N/NC(=O)c2sc(N)c(C#N)c2C)ccc1O,i,i,i,i,i,i
O=C1C2C3C=CC(C3)C2C(=O)N1c1ccc(N2CCN(c3ccccn3)CC2)c([N+](=O)[O-])c1 (stereo not drawn),i,i,i,i,i,i
CC(=O)Nc1ccc(Nc2nc(Cl)nc(Nc3ccc(NC(C)=O)cc3)n2)cc1,i,i,i,i,i,i
COc1ccc(S(=O)(=O)N(C)C)cc1NC(=O)CSc1nnc(-c2cccnc2)o1,i,i,i,i,i,i
O=C(Nc1ccccc1)C1=C(c2ccccc2)S(=O)(=O)CCS1(=O)=O,i,i,77,i,i,i
CCOC(=O)c1cc([N+](=O)[O-])c([N+](=O)[O-])cc1NC(C)=O,i,i,78,i,i,i
N#CCC(=O)Nc1ccc(C(=O)NCc2ccccn2)cc1,i,i,i,i,i,i
CN(/N=C/c1cccnc1)C1=NS(=O)(=O)c2ccccc21,i,70,78,68,i,69
CCOC(=O)N1CCN(C(=O)CCc2ccc(S(=O)(=O)NCCc3ccccc3)cc2)CC1,32,32,33,37,20,29
Cc1ccc(-c2cn3cccc(C)c3n2)cc1,i,i,i,i,120[activator],i
O=C(Nc1cccc2ccccc12)c1cnccn1,77,67,73,71,75,i
O=C(Nc1cccc([N+](=O)[O-])c1)Nc1ccc2c(c1)OCCO2,i,i,i,i,i,i
O=C(Cn1c(-c2cscn2)nc2ccccc21)Nc1cc(F)ccc1F,i,i,i,i,i,121.0[activator]
CC(=O)Nc1ccc(/C=N/NC(=O)CCN2CCN(c3ccccc3)CC2)cc1,i,75,76,79,i,74
COc1cc(/C=C(\C#N)c2nc3ccc(C)cc3[nH]2)cc([N+](=O)[O-])c1O,i,77,78,i,i,70
Cc1cc(-c2nn(-c3ccccc3F)cc2CN2CCN(c3ccccn3)CC2)c(C)s1,i,i,i,i,i,i
CN(CC(=O)N1CCN(c2cccc(Cl)c2)CC1)S(=O)(=O)c1cccs1,i,i,i,i,i,i
O=C(CN1CCC(n2nnc3cc(C(F)(F)F)ccc32)CC1)NNC(=O)c1ccco1,i,i,i,i,i,i
SMILES,Rac1 act GTP bind,Rab2 wt GTP,Cdc42 wt GTP,HRas wt GTP,Rab7 wt modul,Rac1 wt GTP bind
Cc1ccc2sc(NNC(=O)c3cc(=O)c4ccccc4o3)nc2c1C,77.0,i,i,i,i,i
COC(=O)c1cc(C(=O)OC)cc(-n2c(C)cc(C(=O)COC(=O)CNS(=O)(=O)c3ccc(C)cc3)c2C)c1,i,i,i,i,i,i
Clc1cccc(Cc2nn[nH]n2)c1,i,i,i,i,i,i
O=C(O)c1ccc(N2C(=O)/C(=C/c3ccc(-c4ccc([N+](=O)[O-])cc4)o3)C=C2c2ccccc2)cc1,79,i,75,i,i,79
CC1(C)Cc2c(sc(NC(=O)c3ccc(Br)o3)c2C#N)CO1,i,i,148[activator],i,i,167[activator]
Nc1nn2c(-c3ccccc3)cc(=O)[nH]c2c1N=Nc1ccc(Br)cc1,76,75,75,i,i,76
NS(=O)(=O)c1ccc(N2N=C(c3ccccc3)CC2c2cccc(F)c2)cc1 (stereo not drawn),i,i,61,i,i,i
COC(=O)COc1ccc(/C=N/NC(=O)c2ccc(N(Cc3ccccc3)S(C)(=O)=O)cc2)cc1,i,76,i,i,i,76
Cc1sc2ncn(CC(=O)N3CCOCC3)c(=O)c2c1-c1ccccc1,i,i,i,i,i,i
O=C(O)CC/C(=C\c1cccc(NC(=O)c2ccccc2Cl)c1)c1nc2ccccc2s1,i,i,i,i,i,i
COc1cc(/C=N/Nc2ccc(F)cc2F)cc(OC)c1OC,i,i,i,i,i,i
Cc1ccc(NS(=O)(=O)c2cc(NC(=O)c3ccc4c(c3)NC(=O)CS4)ccc2Cl)c(C)c1,i,129[activator],i,i,i,i
CCc1ccc(C2C(C#N)=C(N)C(C#N)(C#N)C3=CCC(C(C)(C)C)CC32)cc1 (stereo not drawn),i,i,i,i,i,i
Cc1cccn2cc(-c3ccc(Cl)cc3)nc12,i,i,i,i,i,i
CS(=O)(=O)Nc1ccccc1C(=O)O,i,i,i,i,i,i
N#CCc1c(C#N)c(N)nc(N2CCN(C=O)CC2)c1C#N,i,77,78,79,i,73
Cn1c(CNC(=O)c2ccc(Cl)c(Cl)c2)nnc1SCC(=O)Nc1sc2c(c1C#N)CCCC2,i,i,i,i,i,i
COc1ccc(Cc2c(O)nc(SCC(=O)NC(C)(C)C)[nH]c2=O)cc1,i,i,i,i,i,i
O=C(CCCO)CCCCCCCCC[C@H]1N[C@H](CO)[C@@H](O)[C@@H]1O,i,i,i,i,i,i
O=C(COc1ncnc2cc([N+](=O)[O-])ccc12)NC(=O)NC1CCCCC1,i,79.0,i,i,i,75.0
CCOC(=O)NC1(C(F)(F)F)C(=O)N(Cc2ccccc2)C2=C1C(=O)CC(C)(C)C2 (stereo not drawn),i,i,i,i,i,i
CCCc1cc(NCC2CCCO2)n2c(nc3ccccc32)c1C#N (stereo not drawn),i,i,i,i,i,i
O=C(COC(=O)c1ccc2c(c1[N+](=O)[O-])C(=O)c1ccccc1C2=O)NC1CC1,i,73,73,76,i,70
COC(=O)C1=C(C)NC(=O)/C1=C\c1cc(C)n(-c2c(C)cccc2C)c1C,i,123[activator],121[activator],122[activator],i,i
CN(NC(=O)CN1C(=O)c2ccccc2C1=O)C1=NS(=O)(=O)c2ccccc21,i,i,i,i,i,i
COc1ccc2nc(NNC(=O)c3cc(=O)c4ccccc4o3)sc2c1,i,i,i,i,i,i
CCOC(=O)C1=NN(c2ccc(C)cc2)CC1C(=O)OC (stereo not drawn),i,i,i,i,i,123[activator]
